From PubChem BioAssay (NCI)
This is part of a sample that, as a whole, favours compounds with a hit. Of some 79,000 tested, about 15% had one in any assay. Active and inactive are the calls of the source. Rule as the data show it: active = growth inhibition above about 70%; inactive = the rest.

What was measured:
[1] = NCI Yeast Anticancer Drug Screen. Data for the wt1 strain (AID 149);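 also: 0% = growth of vehicle-treated wt1 cultures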; details: S. cerevisiae wt1 strain (SPY 50644) growth inhibition, hits give high values
Summary of the method: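 Measured: growth of wt1 yeast under compound versus vehicle treatment, reported as inhibition.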

[2] = NCI Yeast Anticancer Drug Screen. Data for the rad50EPP+ strain (AID 151);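 also: 0% = growth of vehicle-treated control cultures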; details: S. cerevisiae rad50 mutant strain, hits give high values
Summary of the method: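 rad50EPP+ yeast treated with test compounds. Readout: growth vs vehicle control.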

[3] = NCI Yeast Anticancer Drug Screen. Data for the mgt1 strain (AID 153); details: S. cerevisiae mgt1 mutant growth inhibition, hits give high values
Summary of the method: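 Growth inhibition relative to vehicle controls was scored for the mgt1 yeast strain after compound exposure.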

[4] = NCI Yeast Anticancer Drug Screen. Data for the rad50 strain (AID 155);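 also: 0% = growth of vehicle-only cultures of the same strain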; details: S. cerevisiae rad50 strain growth inhibition, hits give high values
Summary of the method: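 Growth of the mutant yeast was measured after compound exposure and referenced to vehicle-treated cultures.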

[5] = NCI Yeast Anticancer Drug Screen. Data for the mec2-1 strain (AID 157); details: S. cerevisiae mec2-1 strain, hits give high values
Summary of the method: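 Growth inhibition is read against vehicle-treated controls after compound exposure of the mec2-1 yeast strain, which is defective in DNA damage repair or cell cycle control.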

[6] = NCI Yeast Anticancer Drug Screen. Data for the rad14 strain (AID 159);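 also: 0% = growth of vehicle-treated control cultures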; details: S. cerevisiae rad14 strain growth inhibition, hits give high values
Summary of the method: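 Here, inhibition of yeast growth was measured after compound exposure, using a strain with a genetic defect in DNA damage repair and vehicle-treated cultures as the reference.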

[7] = NCI Yeast Anticancer Drug Screen. Data for the sgs1 mgt1 strain (AID 161);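 also: 0% = growth of cultures given vehicle only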; details: S. cerevisiae sgs1 mgt1 strain, hits give high values
Summary of the method: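 Yeast cells carrying a defined DNA-repair defect were exposed to test compounds. Growth inhibition was measured relative to vehicle-treated controls.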

[8] = NCI Yeast Anticancer Drug Screen. Data for the CLN2oe strain (AID 163);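 also: 0% = growth of vehicle-only control cultures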; details: S. cerevisiae CLN2oe strain, hits give high values
Summary of the method: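 Compound-treated yeast; growth vs vehicle ctrl = % inhibition. Genetically altered strain (cell-cycle control).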

[9] = NCI Yeast Anticancer Drug Screen. Data for the cln2 rad14 strain (AID 165);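 also: 0% = growth equal to vehicle treated cultures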; details: S. cerevisiae cln2 rad14 strain, hits give high values
Summary of the method: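 Growth inhibition, relative to vehicle-treated controls, is the read-out. The test organism is a yeast strain with defined genetic alterations, cln2 rad14.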

[10] = NCI Yeast Anticancer Drug Screen. Data for the bub3 strain (AID 167); details: S. cerevisiae bub3 mutant strain, hits give high values
Summary of the method: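 Whole-cell yeast assay. The mutant strain was incubated with compounds, and growth inhibition was determined by comparison with vehicle-treated cells.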

[11] = NCI Yeast Anticancer Drug Screen. Data for the wt2 strain (AID 169);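 also: 0% = growth of vehicle-treated yeast cultures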; details: S. cerevisiae wt2 strain growth inhibition, hits give high values
Summary of the method: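 Compound exposure of yeast; growth compared with vehicle controls; inhibition reported.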

[12] = NCI Yeast Anticancer Drug Screen. Data for the mlh1 strain (AID 171);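 also: 0% = growth of vehicle-treated control cultures of the same strain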; details: S. cerevisiae mlh1 strain growth inhibition, hits give high values
Summary of the method: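 Compounds are applied to a genetically altered yeast strain, and its growth is compared with that of vehicle-treated cultures to give percent inhibition.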

[13] = NCI Yeast Anticancer Drug Screen. Data for the sgs1 strain (AID 173);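 also: 0% = growth of vehicle-only control cultures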; details: S. cerevisiae sgs1 mutant, hits give high values
Summary of the method: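 Compounds applied to genetically altered yeast; growth compared with vehicle-treated cultures to give % inhibition.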

[14] = NCI Yeast Anticancer Drug Screen. Data for the mlh1 rad18 strain (AID 175); details: S. cerevisiae mlh1 rad18 strain growth inhibition, hits give high values
Summary of the method: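 Cells of a genetically altered yeast strain, deficient in DNA damage repair, were treated with compound. Their growth was then compared with that of vehicle-treated cultures to give inhibition.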

[15] = NCI Yeast Anticancer Drug Screen. Data for the rad18 strain (AID 177); details: S. cerevisiae rad18 mutant growth inhibition, hits give high values
Summary of the method: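 Compounds are applied to a repair-deficient yeast strain, and growth is compared with that of vehicle-treated cultures to give percent inhibition.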

[16] = at 5.0 µM (retest, dose inferred, filed as 0.5)
[17] = at 50.0 µM (retest, dose inferred, filed as 5.0)

Measured: growth inhibition

O=C(NO)Nc1cc(Cl)cc(Cl)c1
active: [1]; at 11.0 µM 80% | [1]; at 33.0 µM 99% | [1]; at 100.0 µM 98% | [2]; at 33.0 µM 88% | [2]; at 100.0 µM 86% | [3]; at 11.0 µM 100% | [3]; at 33.0 µM 99% | [3]; at 100.0 µM 98% | [4]; at 11.0 µM 99% | [4]; at 33.0 µM 99% | [4]; [17] 99% | [4]; at 50.0 µM 99.3% | [4]; at 100.0 µM 96% | [5]; at 11.0 µM 99% | [5]; at 33.0 µM 99% | [5]; [17] 99% | [5]; at 50.0 µM 99.2% | [5]; at 100.0 µM 98% | [6]; at 11.0 µM 99% | [6]; at 33.0 µM 98% | [6]; at 100.0 µM 98% | [7]; [17] 99% | [7]; at 50.0 µM 98.8% | [8]; at 11.0 µM 99% | [8]; at 33.0 µM 99% | [8]; at 100.0 µM 98% | [9]; [17] 99% | [9]; at 50.0 µM 99% | [10]; at 11.0 µM 99% | [10]; at 33.0 µM 99% | [10]; [17] 99% | [10]; at 50.0 µM 98.8% | [10]; at 100.0 µM 98% | [11]; at 11.0 µM 98% | [11]; at 33.0 µM 99% | [11]; at 100.0 µM 98% | [12]; at 11.0 µM 99% | [12]; at 33.0 µM 99% | [12]; at 100.0 µM 97% | [13]; at 11.0 µM 100% | [13]; at 33.0 µM 100% | [13]; at 100.0 µM 98% | [14]; [17] 99% | [14]; at 50.0 µM 99.3% | [15]; at 11.0 µM 99% | [15]; at 33.0 µM 99% | [15]; at 100.0 µM 98%
inactive: [1]; at 1.2 µM -3% | [1]; at 3.7 µM -3% | [2]; at 1.2 µM -4% | [2]; at 3.7 µM -4% | [2]; at 11.0 µM 19% | [3]; at 1.2 µM -3% | [3]; at 3.7 µM 16% | [4]; at 1.2 µM 7% | [4]; at 3.7 µM 50% | [4]; [16] 24% | [5]; at 1.2 µM -2% | [5]; at 3.7 µM 11% | [5]; [16] 0% | [6]; at 1.2 µM 8% | [6]; at 3.7 µM 20% | [7]; [16] 58% | [8]; at 1.2 µM 7% | [8]; at 3.7 µM 26% | [9]; [16] 21% | [10]; at 1.2 µM -2% | [10]; at 3.7 µM 10% | [10]; [16] -17% | [11]; at 1.2 µM -3% | [11]; at 3.7 µM 6% | [12]; at 1.2 µM 4% | [12]; at 3.7 µM 31% | [13]; at 1.2 µM -2% | [13]; at 3.7 µM 54% | [14]; [16] 64% | [15]; at 1.2 µM 3% | [15]; at 3.7 µM 34%
